In PubChem BioAssay (NCATS):
Results filed as inconclusive are left out. Calls of active or inactive are those of the source. Calls come from the whole dose curve; as a rule, active = well fitted curve in the direction sought with a large enough effect; inconclusive = small, poorly fitted or top-dose-only effect, or another doubt; inactive = no such curve, though single readings can be large; an effect the other way counts as inactive or inconclusive.

Assays:
[1] = Quantitative High-Throughput drug screen in 47 multiple myeloma cell lines against the NCATS MIPE library collection: NCIH929_DSMZ cell viability assay (AID 1918978); note: nearly all actives have a fitted effect of over 35% in size; note: potency is the fitted concentration of half-maximal effect
Summary of the method: (§1)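 500 cells/well; MIPE 4.0 drugs pin-transferred; 48 h, 37C, 5% CO2. CellTiter-Glo, 5 min RT, luminescence. Controls: DMSO 100%, media 0%.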

[2] = Quantitative High-Throughput drug screen in 47 multiple myeloma cell lines against the NCATS MIPE library collection: OCIMY1_PLB cell viability assay (AID 1918979); note: nearly all actives have a fitted effect of over 35% in size; note: potency is the fitted concentration of half-maximal effect; for viability: series mostly up to about 46 µM
Summary of the method: as §1

[3] = Quantitative High-Throughput drug screen in 47 multiple myeloma cell lines against the NCATS MIPE library collection: MM1R_ATCC cell viability assay (AID 1918981); note: nearly all actives have a fitted effect of over 35% in size
Summary of the method: as §1

[4] = Quantitative High-Throughput drug screen in 47 multiple myeloma cell lines against the NCATS MIPE library collection: KMS26_JCRB cell viability assay (AID 1918975); note: potency is the fitted concentration of half-maximal effect; nearly all actives have a fitted effect of over 45% in size
Summary of the method: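 Relative luminescence from CellTiter-Glo served as the viability signal, referenced to DMSO-treated (100%) and cell-free medium (0%) controls. Treatment lasted 48 hours at 37C with 500 cells per well.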

[5] = Quantitative High-Throughput drug screen in 47 multiple myeloma cell lines against the NCATS MIPE library collection: MMM1_PLB cell viability assay (AID 1918976); note: potency is the fitted concentration of half-maximal effect; nearly all actives have a fitted effect of over 35% in size
Summary of the method: as §1

[6] = Quantitative High-Throughput drug screen in 47 multiple myeloma cell lines against the NCATS MIPE library collection: MOLP8_DSMZ cell viability assay (AID 1918977); note: potency is the fitted concentration of half-maximal effect; nearly all actives have a fitted effect of over 45% in size
Summary of the method: as §1

[7] = Quantitative High-Throughput drug screen in 47 multiple myeloma cell lines against the NCATS MIPE library collection: MM1S_ATCC cell viability assay (AID 1918980); note: potency is the fitted concentration of half-maximal effect; nearly all actives have a fitted effect of over 45% in size
Summary of the method: as §1

Question: Which Potency [1] does the source give for `CC1(C)O[C@@H]2C[C@@H]3[C@H]4C[C@@H](F)C5=CC(=O)C=C[C@]5(C)[C@@]4(F)[C@@H](O)C[C@]3(C)[C@]2(C(=O)CO)O1` here?
Answer: The Potency was “inactive”.

Question: And the Potency [2]?
Answer: Its Potency is “inactive”.

Question: What about the Potency [3] of the same molecule?
Answer: Its Potency is “inactive”.

Question: With `COc1cc2nccc(Oc3ccc(NC(=O)C4(C(=O)Nc5ccc(F)cc5)CC4)cc3)c2cc1OC` as the molecule, how does the Potency [4] read?
Answer: Its Potency is 23.5 µM (active).

Question: What about the Potency [5] of the same molecule?
Answer: The Potency was 2.35 µM (active).

Question: And the Potency [6]?
Answer: Its Potency is 14.8 µM (active).

Question: And the Potency [1]?
Answer: The Potency was 16.6 µM (active).

Question: What about the Potency [2] of the same molecule?
Answer: The Potency was 26.4 µM (active).

Question: And the Potency [7]?
Answer: The Potency was 0.59 µM (active).
